Inconclusive results are not listed. Entries that show only a call come without a potency. Activity calls are given as the source filed them. Calls follow the shape of the dose curve; as a rule, active = well fitted curve in the direction sought with a large enough effect; inconclusive = small, poorly fitted or top-dose-only effect, or another doubt; inactive = no such curve, though single readings can be large; an effect the other way counts as inactive or inconclusive.
How the values were obtained:
[1] = target: N-terminal Xaa-Pro-Lys N-methyltransferase 1 (Homo sapiens) (UniProt Q9BV86); assay: qHTS Assay for Inhibitors of N-terminal methyltransferase 1 (NTMT1): LOPAC validation of the NTMT1 SAHH-coupled ThioGlo3 Assay (AID 1347143);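 also: SAH from peptide methylation measured as thiol fluorescence via SAHH coupling and ThioGlo3; nearly all actives have a fitted effect of over 70% in size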; also: potency is read from the fitted curve at half-maximal effect
Chain of N-terminal Xaa-Pro-Lys N-methyltransferase 1 (Homo sapiens) (Q9BV86 whole entry, looked up): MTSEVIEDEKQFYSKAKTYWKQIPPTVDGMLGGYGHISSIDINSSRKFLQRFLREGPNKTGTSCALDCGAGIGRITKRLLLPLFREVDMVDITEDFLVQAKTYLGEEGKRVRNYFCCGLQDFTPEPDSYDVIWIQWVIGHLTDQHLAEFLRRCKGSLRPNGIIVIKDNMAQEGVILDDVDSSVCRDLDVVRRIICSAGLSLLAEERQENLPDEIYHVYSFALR
In short: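 In this qHTS pilot against the LOPAC set, 125nM NTMT1 met compounds tested at multiple concentrations, and fluorescence was normalized to background.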

[2] = target: Furin (Homo sapiens) (UniProt P09958); assay: Furin counterscreen qHTS for Zika virus inhibitors (AID 1347149); also: nearly all actives have a fitted effect of over 70% in size; also: potency is read from the fitted curve at half-maximal effect
Chain of Furin (Homo sapiens) (P09958 whole entry, looked up): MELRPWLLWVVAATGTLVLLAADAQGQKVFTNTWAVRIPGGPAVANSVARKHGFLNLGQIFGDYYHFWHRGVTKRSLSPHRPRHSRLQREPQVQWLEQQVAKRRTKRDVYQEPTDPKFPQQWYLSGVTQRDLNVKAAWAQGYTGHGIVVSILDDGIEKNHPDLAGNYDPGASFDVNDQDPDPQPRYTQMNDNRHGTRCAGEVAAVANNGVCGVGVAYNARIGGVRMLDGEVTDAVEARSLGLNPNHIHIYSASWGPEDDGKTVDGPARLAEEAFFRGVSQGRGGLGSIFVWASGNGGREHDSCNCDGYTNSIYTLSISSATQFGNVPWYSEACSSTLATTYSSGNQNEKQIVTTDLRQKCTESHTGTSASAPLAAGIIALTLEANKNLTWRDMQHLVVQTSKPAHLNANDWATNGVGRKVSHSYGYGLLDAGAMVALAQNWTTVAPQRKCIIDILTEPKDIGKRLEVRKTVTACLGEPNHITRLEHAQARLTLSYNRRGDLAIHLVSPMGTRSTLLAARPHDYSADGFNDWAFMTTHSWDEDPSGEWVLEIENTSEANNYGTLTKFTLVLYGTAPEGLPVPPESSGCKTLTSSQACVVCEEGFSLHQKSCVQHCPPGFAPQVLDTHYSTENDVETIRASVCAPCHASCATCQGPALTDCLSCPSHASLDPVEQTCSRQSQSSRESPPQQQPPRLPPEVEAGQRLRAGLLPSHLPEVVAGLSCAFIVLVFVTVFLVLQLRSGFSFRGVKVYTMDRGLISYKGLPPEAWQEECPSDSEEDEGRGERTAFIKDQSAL
In short: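 Counterscreen measures cleavage of 2 microM BOC-RVRR-AMC, below its ~15 microM Km, by 5 nM full-length human furin at pH 7.0 after a 15-min compound preincubation. Inhibition derives from the 15-min fluorescence increase at 37C.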

[3] = system: Zika virus NS2B-NS3 protease (linked construct); assay: Confirmatory screen NINDS AMC qHTS for Zika virus inhibitors (AID 1347152); also: nearly all actives have a fitted effect of over 70% in size; also: potency is read from the fitted curve at half-maximal effect
In short: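 Linked NS2B-NS3 protease, 1 nM, in 10 mM Tris-HCl pH 8.0, 0.01% Tween 20; compounds preincubated 15 min at room temperature. Nle-KRR-AMC 10 microM (Km 18.3 µM); 15-min fluorescence change (340/450 nm) fitted to 4-parameter Hill.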

[4] = system: Zika virus NS2B-NS3 protease (unlinked complex); assay: Confirmatory screen GU AMC qHTS for Zika virus inhibitors (AID 1347153); also: nearly all actives have a fitted effect of over 70% in size
In short: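 Noncovalent NS2B hydrophilic domain/NS3 protease complex (25 nM) in 10 mM Tris-HCl pH 8.0, 0.01% Tween 20 was preincubated 15 min at room temperature with compounds. Then 10 µM AMC substrate (Km 18.3 µM) was added; fluorescence was read over 15 min and fitted to a 4-parameter Hill equation.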

[5] = system: Zika virus NS2B-NS3 protease (unlinked); assay: Optimization of GU AMC qHTS for Zika virus inhibitors: Unlinked NS2B-NS3 protease assay (AID 1347151); also: potency is read from the fitted curve at half-maximal effect; nearly all actives have a fitted effect of over 80% in size
In short: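 Noncovalent NS2B hydrophilic domain–NS3 protease complex (25 nM final) in 10 mM Tris-HCl pH 8.0, 0.01% Tween 20; AMC substrate, room temperature 15 min (~20% conversion); fluorescence change normalized, 4-parameter Hill fit.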

SMILES: NCCS(=O)(=O)O
- Potency [1]: inactive

SMILES: N[C@@H](Cc1c[nH]c2ccc(O)cc12)C(=O)O
- Potency [1]: 50.1 µM (active)

SMILES: CC(C)(C)C(=O)Oc1ccc(S(=O)(=O)Nc2ccccc2C(=O)NCC(=O)O)cc1
- Potency [1]: inactive
- Potency [2]: inactive
- Potency [3]: inactive
- Potency [4]: inactive

SMILES: COc1cc2nc(N3CCN(C(=O)C4COc5ccccc5O4)CC3)nc(N)c2cc1OC (centres undefined)
- Potency [1]: 56.2 µM (active)
- Potency [5]: 26.7 µM (active)

SMILES: NS(=O)(=O)c1cc2c(cc1Cl)NCNS2(=O)=O
- Potency [1]: inactive

SMILES: Cc1ccc(-c2cc(C(F)(F)F)nn2-c2ccc(S(N)(=O)=O)cc2)cc1
- Potency [1]: inactive

SMILES: Cc1ccccc1N1C(=O)c2cc(S(N)(=O)=O)c(Cl)cc2NC1C (centres undefined)
- Potency [1]: 79.4 µM (active)
- Potency [2]: 27 µM (active)

SMILES: Cc1cn([C@H]2C=C[C@@H](CO)O2)c(=O)[nH]c1=O
- Potency [1]: inactive

SMILES: CC(C(=O)O)c1cccc(C(=O)c2ccccc2)c1 (centres undefined)
- Potency [1]: inactive

SMILES: CCC1(C)CC(=O)NC1=O (centres undefined)
- Potency [1]: inactive

SMILES: COc1cc2nc(N3CCN(C(=O)c4ccco4)CC3)nc(N)c2cc1OC
- Potency [1]: 28.2 µM (active)
- Potency [2]: 14.9 µM (active)
- Potency [3]: 10.5 µM (active)

SMILES: Clc1ccccc1C(c1ccccc1)(c1ccccc1)n1ccnc1
- Potency [1]: inactive
